KCNQ2 enhance: potentiators of rat KCNQ2 potassium channel. AID 2239, 2010. B-score at 10 µM. CHO-K1 KCNQ2, FluxOR thallium flux fluorescence; active compounds read high. 310,000 compounds, 0.54% hits. Potassium voltage-gated channel subfamily KQT member 2 (Rattus norvegicus), O88943;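 active = fluorescence ratio B-score at least 3 SD of library B-scores, with initial fluorescence B-score within 3 of them, cut at about 5.3 in these data; same plate scores as AID 2156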;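 note: B-score of peak minus minimum over baseline fluorescence ratio after K+ and Tl+ stimulus; positive B-score means potentiation of KCNQ2 with more thallium influx and brighter signal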
Target sequence (O88943 whole entry, looked up): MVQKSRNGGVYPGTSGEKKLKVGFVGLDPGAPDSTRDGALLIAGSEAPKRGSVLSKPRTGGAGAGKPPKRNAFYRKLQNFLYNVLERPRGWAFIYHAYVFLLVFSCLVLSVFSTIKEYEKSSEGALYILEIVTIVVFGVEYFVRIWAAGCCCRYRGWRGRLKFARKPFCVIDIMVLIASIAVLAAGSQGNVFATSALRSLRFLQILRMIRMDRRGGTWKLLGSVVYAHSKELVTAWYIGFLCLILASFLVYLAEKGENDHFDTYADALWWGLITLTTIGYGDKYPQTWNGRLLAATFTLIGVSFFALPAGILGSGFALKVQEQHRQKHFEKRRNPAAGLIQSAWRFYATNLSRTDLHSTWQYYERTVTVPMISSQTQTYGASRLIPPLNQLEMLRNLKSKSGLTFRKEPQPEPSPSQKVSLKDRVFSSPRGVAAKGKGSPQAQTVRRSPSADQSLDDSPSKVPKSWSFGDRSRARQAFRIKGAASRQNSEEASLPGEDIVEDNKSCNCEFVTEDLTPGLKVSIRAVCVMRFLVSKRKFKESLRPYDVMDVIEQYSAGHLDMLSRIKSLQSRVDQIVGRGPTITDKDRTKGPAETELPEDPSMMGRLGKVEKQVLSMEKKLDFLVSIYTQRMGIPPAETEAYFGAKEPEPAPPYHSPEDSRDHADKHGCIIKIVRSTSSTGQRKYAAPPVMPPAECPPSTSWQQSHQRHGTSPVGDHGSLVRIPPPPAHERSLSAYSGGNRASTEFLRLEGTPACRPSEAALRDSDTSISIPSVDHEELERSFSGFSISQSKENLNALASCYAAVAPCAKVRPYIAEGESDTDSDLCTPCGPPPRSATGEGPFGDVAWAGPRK
KCNQ2 inh: rat KCNQ2 potassium channel inhibitors, primary screen, cell-based, CHO-K1, FluxOR thallium flux, B-score. Potassium voltage-gated channel subfamily KQT member 2 (Rattus norvegicus), O88943. AID 2156, 2009. 20 min; active compounds read low. 310,000 compounds, 1.1% hits. B-score at 10 µM;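 active = fluorescence ratio B-score at most minus 3 library SDs, with starting brightness B-score within 2 library SDs, cut at about -5.5 in these data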
Active calls of the source: *; i = inactive; · = no result given; ! = a repeat was not active. Shown are actives, neighbours in structure and some others; about 1.6% of the full set was active somewhere.

SMILES	KCNQ2 enhance	KCNQ2 inh
C(=N\Nc1nc(N2CCCCCC2)nc(N2CCCCCC2)n1)/c1ccccc1	-5.8	-5.8*
Cc1ccc(C)c(NC(=S)/C(=C(\[O-])c2ccc(Cl)s2)[n+]2ccccc2)c1	0.75	i
COc1ccc(/C=N/NC(=O)c2cc3c(ccc4ccccc43)o2)c(OC)c1	-6.3	-6.3*
CC(=O)NCC(=O)OCC(=O)N1c2ccccc2Sc2ccccc21	0.98	i
COC(=O)Cn1c(=O)c2c(nc(Br)n2Cc2ccccc2Cl)n(C)c1=O	-5.8	-5.8*
Cn1c(CNC(=O)c2ccco2)nnc1SCC(=O)Nc1ccc(Cl)cc1	·	i
Cc1cc(C)cc(NC(=S)/C(=C(\[O-])c2ccc(Cl)s2)[n+]2cccc(C)c2)c1	-6	-6*
CCCCN(C(=O)COc1ccc(C)cc1OC)c1c(N)n(CCC)c(=O)[nH]c1=O	·	i
CC(C)(C)c1ccc(OCc2ccc(C(=O)Nc3cccnc3)o2)cc1	·	i
Brc1csc(C=Nc2ccc3c(c2)OCCOCCOCCOCCO3)c1	0.47	i
Cc1cnc(NC(=O)c2cc3ccccc3o2)s1	1.2	i
O=C(CSc1nc2ccc(Cl)cc2[nH]1)NCc1ccco1	0.53	i
Cc1c(O)cccc1C(=O)N[C@@H](CSc1ccccc1)[C@H](O)CN1C[C@H]2CCCC[C@H]2C[C@H]1C(=O)NC(C)(C)C	-5.7	-5.7*!
CCn1cnc2cc(NCc3nc4ccccc4n3C)ccc21	·	i
O=C(NCC1(c2ccccc2)CCCC1)C1(c2ccccc2)CCCC1	-7	-7*
CCCCCCCC(=O)N/N=C/c1ccc([N+](=O)[O-])o1	8.2*	i
CC1CCN(CCCNC(=O)Cn2ncc3c([nH]c4ccccc43)c2=O)CC1	·	i
CCCCCN(C(=O)CCC(=O)OCCOc1ccccc1Cl)c1c(N)n(CCCC)c(=O)[nH]c1=O	0.69	i
O=C(NCC(c1ccco1)N1CCc2ccccc21)c1ccccc1F (stereo not drawn)	·	i
COc1ccc(C=O)cc1COc1ccc([N+](=O)[O-])c(C)c1	-6.8	-6.8*
CCN(CC)C(=O)Cn1c(=O)oc2ccccc21	·	i
Cc1cc(NC(=O)c2cn(C3CCCCC3)c(=O)c3c2c2ccccc2n3C)no1	-5.8	-5.8*
COc1cc(C2CC(=O)c3c(O)cc(O)cc3O2)ccc1O (stereo not drawn)	·	i
CC(C)C(=O)Nc1ccc(S(=O)(=O)N2CCC(c3nc4ccccc4[nH]3)CC2)cc1	1	i
Cc1ccc(N(C(=O)CNC(=O)c2ccco2)C(C(=O)NC2CCCCC2)c2ccncc2)cc1F (stereo not drawn)	0.02	i
SMILES	KCNQ2 enhance	KCNQ2 inh
CCn1c(=O)c(C(=O)Nc2ccccc2C)c(O)c2ccccc21	·	i
Cc1ccc(NS(=O)(=O)c2ccccc2Cl)c2c1CC(C)(C)O2	-6	-6*
O=S1(=O)C=C(Oc2ccc(F)cc2)c2ccccc21	0.45	i
Cc1c(NC(=O)COC(=O)c2cc(-c3cccc4ccccc34)nc3ccccc23)c(=O)n(-c2ccccc2)n1C	·	i
O=C(CN(C(=O)CCC(=O)Nc1nccs1)c1ccccc1F)NCCc1ccccc1	0.77	i
O=C(Nc1nc2ccccc2s1)C1CCCN1S(=O)(=O)c1ccc(Cl)cc1 (stereo not drawn)	-5.6	-5.6*
O=C(N[C@@H]1CCC(=O)N(CC[C@H](Oc2ccccc2)c2ccccc2)CC1)OCc1ccccc1	·	i
CC(CC(F)(F)F)N1CCC(n2nccc2NC(=O)CCCc2ccccc2)CC1 (stereo not drawn)	0.54	i
Cc1ccc2c(c1C)OC(=O)CC2c1ccccc1 (stereo not drawn)	·	i
COc1ccc(Cl)cc1NC(=O)C1(c2cccs2)CCOCC1	·	i
Cc1cccc(N2CCN(C(=O)CCC(=O)N3CC(C)Oc4ccccc43)CC2)c1C (stereo not drawn)	-5.9	-5.9*
O=C(NCC1CCCCC1)c1cccc(-c2ccc(O)cc2)c1	0.12	i
Cc1sc2nc(SCc3nc(-c4ccccc4)no3)n(-c3ccccc3)c(=O)c2c1C	-9	-9*
Cc1cc(Cl)ccc1OCC(=O)Nc1ccccc1N1CCOCC1	·	i
Cc1cc(C)nc(SCC(=O)Nc2nc(-c3ccccc3)c(-c3ccccc3)o2)n1	0.07	i
CC(C)c1nc(CNC(=O)C2CCC(=O)N(CCc3ccc(Cl)cc3)C2)no1 (stereo not drawn)	0.02	i
CC(Oc1cccc(Cl)c1)C(=O)Nc1cc(S(=O)(=O)N2CCCCC2)ccc1N1CCOCC1 (stereo not drawn)	-7.6	-7.6*
N#Cc1ccc(C(=O)NNC(=O)c2ccncc2)cc1	·	i
Cc1cc2nnc(SCC(=O)NCc3cccs3)n2c2ccccc12	·	i
COC1=CCC2([N+](=O)[O-])CN(CCO)CC1([N+](=O)[O-])C2 (stereo not drawn)	·	i
CCOc1ccc(-c2nc(C#N)c(NCc3ccco3)o2)cc1	1.1	i
Cc1cccc(OCC(=O)Nc2ccccc2N2CCCCC2)c1	·	i
C[C@@H](C(=O)Nc1ccc2ccccc2c1)[C@H]1C[C@]1(C)[C@H](NC(=O)OCc1ccccc1)c1ccccc1	-5.9	-5.9*
Cc1cc(C)n(-c2nc3ccccc3nc2N2CCC(C)CC2)n1	-6.8	-6.8*
C(=N\NC(=Nc1ccccc1)c1ccccn1)/c1ccccn1	·	i
SMILES	KCNQ2 enhance	KCNQ2 inh
CCOC(=O)N1CCN(C(=O)c2cnn3c(C(F)F)cc(-c4ccc(C)cc4)nc23)CC1	3	i
CCc1cc2cc(C(=O)N3CCN(Cc4ccccc4)CC3)sc2s1	-5.8	-5.8*
Cc1cc(Cl)ccc1OC(C)C(=O)N1CCCN(C(=O)C(C)Oc2ccc(Cl)cc2C)CC1 (stereo not drawn)	-6.2	-6.2*
O=S(=O)(c1cccc(F)c1)N1CCc2sccc2C1c1ccc(OC(F)(F)F)cc1 (stereo not drawn)	-5.9	-5.9*
COc1cccc(-c2ccc(NC(=O)C3CCCN(Cc4cnc(C)n4C)C3)cc2)c1 (stereo not drawn)	·	i
COc1ccc(N2CC(C(=O)Nc3nnc(SCC(=O)NCC4CCCO4)s3)CC2=O)cc1 (stereo not drawn)	0.97	i
Cc1cccc(Nc2nc(N3CCOCC3)nc(N3CCOCC3)n2)c1	0.48	i
Fc1cccc2sc(Nc3nc4cc5c(cc4s3)OCO5)nc12	6.9*	i
O=C1[C@@H]2[C@@H]3C[C@@H]([C@H]4ON=C(c5ccc(Cl)cc5)[C@@H]34)[C@@H]2C(=O)N1C1CCCCC1	·	i
CCOc1cc(/C=N/Nc2nc(N3CCCC3)nc(N3CCCC3)n2)ccc1O	-8.3	-8.3*
CCC(C)NC(=O)Cc1c(C)c2cc3c(cc2oc1=O)OC(C)(C)CC3 (stereo not drawn)	0.64	i
COc1cc(C(=O)NCCSc2ccc(F)cc2)cc(OC)c1OC	0.8	i
COc1ccc(CNC(=O)C(c2ccc(C)o2)N(C(=O)c2csnn2)c2ccc(C(C)C)cc2)cc1 (stereo not drawn)	-6.1	-6.1*

Bioassay records as filed in PubChem.
